# Reference: PubChem BioAssay AID485313 (National Center for Advancing Translational Sciences (NCATS), 2010)
# The whole screen tested about 320,000 compounds, of which about 7,600 (2.4%) were called active. Entries that show only a call come without a potency. Another 3% or so got no clear call; they are omitted. Calls follow the shape of the dose curve; as a rule, active = well fitted activation curve with a large enough effect; inconclusive = small, poorly fitted or top-dose-only effect; inactive = no such curve, though single readings can be large or run the other way. The sample as a whole holds a higher share of actives than the screen did.
# Experiment: qHTS Assay for NPC1 Promoter Activators; also: nearly all actives have a fitted effect of over 60% in size;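 as to activation: reporter is driven by a mutant NPC1 promoter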
# Conditions: Huh7 NPC1 promoter luciferase reporter, 24 h; series mostly up to 9.22 µM
# Procedure, shortened: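 Huh7 reporter cells (NPC1 promoter driving luciferase) are dosed with compound for 24 h at 37 °C, 5% CO2; luciferase detection reagent is then added and luminescence measured after 10 min at ambient temperature.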
# Potency is read from the fitted curve at half-maximal effect.
row,SMILES,Potency
1,Cc1ccc(OCCCC(=O)Nc2ccc3c(c2)OCCO3)cc1,inactive
2,O=C(CSc1nc2ccccc2[nH]1)c1cccs1,1.26 µM (active)
3,CC(=NCc1ccco1)c1c(C(F)(F)F)[nH]n(-c2nc3ccccc3s2)c1=O,2.24 µM (active)
4,CC1CN/C(=C\C(=O)c2ccc(Br)cc2)C(=O)N1 (stereo not drawn),0.891 µM (active)
5,CCCCNC(=O)Cn1nc(C)c(S(=O)(=O)N2CCOCC2)c1C,inactive
6,CCC(=O)NC(=Nc1nc2ccccc2s1)NC(=O)CC,1.26 µM (active)
7,O=C(/C=C/c1ccccc1[N+](=O)[O-])OCC(=O)N1CCCC1,inactive
8,CCCCNC(=O)OC(C)CNC(=O)OC (stereo not drawn),inactive
9,O=C(OCC(=O)N1CCc2ccccc21)C1CCCN1S(=O)(=O)c1ccc(Cl)cc1 (stereo not drawn),inactive
10,CN(C)c1ccc(-c2nnc(-c3cccnc3)o2)cc1,1.12 µM (active)
11,COc1ccc2oc(=O)c(C(=O)N3CCCc4ccccc43)cc2c1,inactive
12,Cc1cccc(C(=O)O)c1[N+](=O)[O-],inactive
13,O=C(OCC(=O)N1CCc2ccccc21)c1ccc([N+](=O)[O-])cc1,inactive
14,CCN(C(=O)CSc1nc(N)cc(=O)[nH]1)C1CCS(=O)(=O)C1 (stereo not drawn),inactive
15,O=C(NNC(=O)c1ccc(-n2cncn2)c([N+](=O)[O-])c1)c1ccccc1,inactive
16,O=C(c1cc(-c2cccs2)on1)N1CCCCC1,1 µM (active)
17,CC(=O)c1ccc(NC(=O)CSC(=S)N2CCCC2)cc1,inactive
18,CCCCSc1nnc(-c2ccc(C)cc2)o1,0.794 µM (active)
19,COc1ccc2nc(NC(=O)[C@@H]3CCCN3C(=O)c3cccs3)sc2c1,inactive
20,O=C(NNC(=O)C1CCC1)c1ccccc1,inactive
21,Cc1ccc(OCC(=O)N2CCN(S(=O)(=O)c3ccc(Cl)s3)CC2)cc1C,inactive
22,Cc1ccccc1NC(=O)C1CCN(C(=O)NC2CCCCC2)CC1,inactive

row,SMILES,Potency
1,O=C(/C=C/c1cccc([N+](=O)[O-])c1)OCC(=O)N1CCOCC1,inactive
2,Cc1ccc(-c2csc(NC3OC(=O)c4ccccc43)n2)cc1 (stereo not drawn),inactive
3,O=C(CSc1nnc(COc2ccc(Cl)cc2)n1Cc1ccco1)N1CCNC1=O,inactive
4,COc1ccc(Oc2c(Cl)cnn(-c3ccccc3)c2=O)cc1,inactive
5,COc1ccccc1-c1nnc(SCC(=O)N2CC(C)CC(C)C2)o1 (stereo not drawn),inactive
6,CSc1ccccc1C(=O)OCC(=O)N1CCN(C(C)=O)CC1,inactive
7,COc1nc(N(C)C)nc(N2CC(=O)N(CCNS(=O)(=O)c3ccc(C)cc3)C2=N)n1,inactive
8,C=CCn1c(SCC(=O)NC(=O)Cc2ccccc2)nc2ccccc2c1=O,inactive
9,COc1ccc(Cl)cc1C(=O)OCC(=O)NCc1cccs1,inactive
10,O=C(Nc1ccccc1)Nc1nc2ccccc2s1,2.82 µM (active)
11,COCCn1c(=NC(=O)c2ccccc2[N+](=O)[O-])sc2cc(S(C)(=O)=O)ccc21,inactive
12,O=S(=O)(c1ccc(Br)cc1)n1ccc2ccccc21,inactive
13,O=C(Nc1cccc(S(=O)(=O)Nc2ccc(Cl)cc2)c1)c1ccc2c(c1)OCCO2,inactive
14,Cc1ccc(-n2nc(C)c(C(=O)O)c2-n2cccc2)cc1,inactive
15,COc1ccc(/C=C2\CCc3ccccc3C2=O)c(OC)c1OC,inactive
16,COc1ccc2oc(=O)c(C(=O)N3CCCC3)cc2c1,inactive
17,O=C(CSc1nnc(-c2ccco2)n1-c1ccccc1)NCCc1ccccc1,inactive
18,Cc1ccnc(NC(=O)CCCOc2ccccc2)c1,inactive
19,O=C(COC(=O)c1ccncc1)c1ccccc1,inactive
20,Cc1ccc(S(=O)(=O)N2CCCCC2)cc1NC(=O)c1cccnc1,inactive
21,CC(C)CNS(=O)(=O)c1ccc(C(=O)Nc2ccc3c(c2)OCO3)cc1,inactive
22,FC(F)Oc1ccccc1C1CC(c2ccc(Br)s2)Nc2ncnn21 (stereo not drawn),inactive

row,SMILES,Potency
1,CC(=O)Nc1cccc(C(=O)OCC(=O)NCc2cc(C)c(O)c(C)c2)c1,inactive
2,CC(=O)Nc1cccc(-c2nc3ccccc3s2)c1C,inactive
3,COc1ccccc1N1CCN(C(=O)CSc2ncnc3c2cnn3-c2ccc(C)c(C)c2)CC1,inactive
4,O=C(Nc1ccc([N+](=O)[O-])cc1)OCCc1ccccn1,3.55 µM (active)
5,O=C(NCc1ccc2c(c1)OCO2)c1ccc(Cl)s1,inactive
6,COc1ccc(NC(=O)Nc2ccc3nsnc3c2)cc1,1.78 µM (active)
7,CCOc1ccc(S(=O)(=O)NCCC(=O)NCC2CCCO2)cc1 (stereo not drawn),inactive
8,COc1ccc(-c2cn3ccc(C)cc3n2)cc1,0.112 µM (active)
9,O=C(Nc1cccc(Cl)c1)Nc1nnc(-c2ccccc2)o1,inactive
10,Cc1cc(C(=O)OCC(=O)Nc2ccccc2Cl)c(C)o1,inactive
11,Cc1ccccc1OCC(=O)Nc1ccc2c(c1)ncn2C,6.31 µM (active)
12,O=C(NCCS(=O)(=O)NCc1ccc(F)cc1)c1ccccc1,inactive
13,Cc1csc(=O)n1CCC(=O)OCC(=O)NNC(=O)c1ccc(Br)cc1,inactive
14,CN(C(=O)Cn1nnc(-c2ccc(F)cc2)n1)C1CCS(=O)(=O)C1 (stereo not drawn),inactive
15,O=C(Nc1ccc(O)cc1)c1ccc(NC(=O)c2ccco2)cc1,inactive
16,O=C(Nc1ccc2c(c1)OCO2)c1ccc(N2C(=O)c3ccccc3C2=O)cc1,inactive
17,COc1ccc(-c2cc(C3CCN(c4ncccc4[N+](=O)[O-])CC3)[nH]n2)cc1,inactive
18,COc1ccc2[nH]cc(CCN3C(=O)c4ccc(C(=O)O)cc4C3=O)c2c1,3.55 µM (active)
19,CC(Sc1nnc(-c2cccs2)n1C1CC1)C(=O)NCC1CCCO1 (stereo not drawn),inactive
20,CC(C)CN(Cc1c(O)ccc2c(=O)c(-c3ccccc3)coc12)CC(C)C,inactive
21,Cc1nc(/N=C(\N)NC(=O)NC2CCCCC2)nc2ccccc12,inactive
22,COc1ccccc1C(CNC(=O)c1ccc(C)c(S(=O)(=O)N2CCCCC2)c1)N(C)C (stereo not drawn),inactive

row,SMILES,Potency
1,CCN(CC(=O)Nc1ccccc1OC)C(=O)CC1CC2CCC1C2 (stereo not drawn),inactive
2,COc1ccccc1-c1cc(C(=O)NCCCn2ccnc2)no1,inactive
3,O=C1C=C(c2cccc(Cl)c2)C[C@@H](c2ccc(F)cc2)C1,inactive
4,O=C(Nc1cccc(-c2nc3ncccc3o2)c1)c1ccco1,inactive
5,COc1ccc(NC(=O)CSc2nc3ccccc3c(=O)n2C)cc1,inactive
6,O=C(Nc1ccccc1F)c1ccc2c(c1)OCO2,3.98 µM (active)
7,CN(C)C(CNC(=O)c1ccc(OCc2cn3ccccc3n2)cc1)c1ccco1 (stereo not drawn),inactive
8,CCc1ccc(C(=O)N2CCN(S(=O)(=O)c3sc(C(=O)O)c(C)c3C(=O)O)CC2)cc1,inactive
9,O=C(NC(Nc1nc2ccc([N+](=O)[O-])cc2s1)(C(F)(F)F)C(F)(F)F)c1ccccc1,inactive
10,CCOc1ccc(-c2nnc(-c3ccco3)o2)cc1,0.631 µM (active)
11,COc1ccccc1OCCOc1ccc(/C=N/n2cnnc2)cc1,inactive
12,Cc1ccc(C(=O)/C=C/Nc2ccc(S(=O)(=O)Nc3onc(C)c3C)cc2)cc1,inactive
13,Cc1ccc(NC(=O)C(C)Sc2nnc(C3CC3)n2C2CC2)cc1S(=O)(=O)N1CCOCC1 (stereo not drawn),inactive
14,CCOc1ccc2nc(N(CCN(C)C)C(=O)c3ccc4ccccc4c3)sc2c1,inactive
15,O=C(/C=C/c1ccco1)Nc1ccc(Oc2ccccc2)cc1,3.98 µM (active)
16,COc1ccc(OC)c(-c2csc(NC(=O)COC(=O)C3CC3)n2)c1,inactive
17,O=C(Nc1ccc(C(=O)N2CCCCC2)cc1)c1cccc([N+](=O)[O-])c1,inactive
18,COc1ccc(/C=N/NC(=O)c2ccc3c(c2)OCCO3)c(OC)c1,inactive
19,COc1ccccc1C(=O)NCCC(=O)N(C)Cc1cccnc1,inactive
20,Cc1cccc(C)c1NC(=O)CNC(=O)c1ccc2c(c1)OCCO2,inactive
21,Cc1cc(C)cc(NS(=O)(=O)c2ccc(F)cc2)c1,inactive
22,O=C(O)c1cccc(S(=O)(=O)N2CC=C(c3ccccc3)CC2)c1,inactive

row,SMILES,Potency
1,CSCCC(NC(=O)c1ccco1)C(=O)NCCc1ccc(F)cc1 (stereo not drawn),inactive
2,Nc1c(N(CCCO)C(=O)C2CCCC2)c(=O)[nH]c(=O)n1Cc1ccccc1,inactive
3,O=C(NCCSc1ccccc1)c1ccco1,3.16 µM (active)
4,CCC(C(=O)N1CCN(S(=O)(=O)c2sc(C(=O)O)c(C)c2C(=O)O)CC1)c1ccccc1 (stereo not drawn),inactive
5,O=C(CN1CCCSc2ccccc21)N1CCN(S(=O)(=O)c2ccccc2)CC1,inactive
6,O=C(O)c1ccccc1C(=O)Nc1nc(-c2ccccc2)cs1,inactive
7,O=C(Nc1ccc(C2CC2(Cl)Cl)cc1)c1cccc([N+](=O)[O-])c1 (stereo not drawn),2 µM (active)
8,CCOC(=O)CC1(NC(=O)c2cc(COc3cncc(Cl)c3)on2)CCCCC1,inactive
9,CN(C)c1ccnc2sc3c(=O)n(Cc4ccccc4)cnc3c12,inactive
10,O=C(c1cc(-c2ccc(F)cc2)on1)N1CCN(c2ccc(F)cc2)CC1,inactive
11,Nc1ccc2nn(-c3ccc(Cl)cc3)nc2c1,0.447 µM (active)
12,COc1ccc(C2=NN(C(=O)CSc3nnnn3C)C(c3ccco3)C2)cc1 (stereo not drawn),inactive
13,Cc1noc(C)c1C(=O)NCC1COc2ccccc2O1 (stereo not drawn),inactive
14,COc1ccc(/C=N/OCC(=O)N(Cc2ccccc2)c2ccccc2C(=O)O)cc1,inactive
15,Cc1ccc(S(=O)(=O)N(NC2=NS(=O)(=O)c3ccccc32)C(=O)c2ccccc2)cc1,inactive
16,CCC(=O)c1cn(CCOc2ccccc2OC)c2ccccc12,inactive
17,Cc1cccc(-n2cnc(C(=O)Nc3cccnc3)c2)n1,2.82 µM (active)
18,CN(CC(=O)Nc1ccc(F)cc1)CC(=O)N1CCCCC1,inactive
19,O=C(Nc1ccccc1Cl)c1ccc2nsnc2c1,2.24 µM (active)
20,CC(=O)Nc1cccc(C(=O)OCC(=O)c2ccc3c(c2)OCO3)c1,0.316 µM (active)
